One assay relates to CAMKK1. The note with it: concentration: 1 μM, replicates: in singlicate; n = 1.
In the next assay the test system is CAMKK2. The note with it: concentration: 1 μM, replicates: in singlicate, n = 1.
A further assay has as its system CASK. The note with it: concentration: 1 μM, replicates: in singlicate, n = 1.
For a further assay, the system named is T1, CDC2L1.
T1 construct: gene CDK11B
The note with it: concentration: 1 μM, replicates: in singlicate, n = 1.

Another assay deals with CDC2L2. The note with it: concentration: 1 μM, replicates: in singlicate, n = 1.
In another assay the test system is T2, CDC2L5.
T2 construct: gene CDK13
The note with it: concentration: 1 μM, replicates: in singlicate, n = 1.

The subject of a further assay is T3, CDK11.
T3 construct: gene CDK19
The note with it: concentration: 1 μM, replicates: in singlicate, n = 1.

A further assay concerns CDK2. The note with it: concentration: 1 μM, replicates: in singlicate; n = 1.
A further assay relates to CDK3. The note with it: concentration: 1 μM, replicates: in singlicate; n = 1.
A further assay has as its system CDK4-cyclinD1. The note with it: concentration: 1 μM, replicates: in singlicate, n = 1.

SMILES strings stand for the structures. “And” between values parts separate entries of the source, which are not always exact repeats. Equal entries are not always repeated. Where two headings read alike, the source gives them in different places.

These results are taken from paper PMC5540273 (PLoS ONE, 2017).
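Also: KINOMEscan kinase panel screen.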

On to `COc1ccc(Nc2ncc(C#N)c(Nc3ccccc3C(N)=O)n2)cc1N1CCN(C)CC1.Cl` [GSK1558669], for which the “%Inh” value in the assay on CAMKK1 is reported as 96.9%; in the assay on CAMKK2 it was 98.5%; in the assay on CASK it was 75%; in the assay with CDC2L1, 0%; with CDC2L2, 1%; with CDC2L5 it was 69%. In addition, the “%Inh” value in the assay with CDK11 was determined as 0%; with CDK2 it was 96.3%; with CDK3 it was 90%; in the assay with CDK4-cyclinD1 it was 94.8%.

For `CCc1ccnc(/C=C/c2n[nH]c3cc(Sc4ccccc4C(=O)NC)ccc23)c1`, the “%Inh” value in the assay with CAMKK1 was 16%; in the assay on CAMKK2 it was 11%; in the assay with CASK, 34%; in the assay on CDC2L1, 7%; in the assay on CDC2L2, 2%; with CDC2L5, 0%. Further, the “%Inh” value with CDK11 came out at 0%; in the assay with CDK2, 3%; with CDK3 it was 0%; in the assay on CDK4-cyclinD1, 16%.

As to `Cc1cccc(Cn2ccn3c(=O)cc(N4CCOCC4)nc23)c1` [GSK2297542], the “%Inh” value in the assay on CAMKK1 is given as 5%; in the assay with CAMKK2 it was 27%; in the assay on CASK it was 20%; in the assay on CDC2L1, 0%; in the assay on CDC2L2, 15%; in the assay on CDC2L5, 0%. The “%Inh” value in the assay on CDK11 is reported as 0%; in the assay on CDK2 it was 8%; in the assay with CDK3 it was 20%; in the assay with CDK4-cyclinD1, 0%.

On to `C[C@@H](Oc1cc(-n2cnc3ccc(NC(=O)NC(C)(C)C)cc32)sc1C(N)=O)c1ccccc1Cl` [GSK346294], for which the “%Inh” value in the assay with CAMKK1 stood at 3%; with CAMKK2, 24%; with CASK it was 11%; in the assay with CDC2L1, 0%; in the assay on CDC2L2, 13%; in the assay on CDC2L5, 0%. Moreover, the “%Inh” value in the assay with CDK11 was 4%; in the assay with CDK2, 0%; in the assay on CDK3, 9%; in the assay on CDK4-cyclinD1, 8%.

Turning to `NS(=O)(=O)c1cccc(-c2ccc3ncc(N4CCOCC4)nc3c2)c1` [GSK1535721], the “%Inh” value in the assay with CAMKK1 is given as 11%; in the assay on CAMKK2, 12%; in the assay on CASK it was 1%; in the assay on CDC2L1 it was 6%; in the assay on CDC2L2, 34%; in the assay with CDC2L5, 0%. The “%Inh” value with CDK11 turned out to be 7%; with CDK2, 0%; in the assay with CDK3, 0%; in the assay with CDK4-cyclinD1, 0%.

`Cl.Nc1ncnc2occ(-c3ccc(NC(=O)Nc4cc(C(F)(F)F)ccc4F)cc3)c12` [SB-707548]: the “%Inh” value with CAMKK1 turned out to be 9%; in the assay on CAMKK2, 25%; in the assay on CASK, 5%; in the assay with CDC2L1 it was 25%; in the assay with CDC2L2, 49%; in the assay with CDC2L5, 97.4%. Further, the “%Inh” value is 100% in the assay on CDK11, 80% in the assay with CDK2, 89% with CDK3 and 3% with CDK4-cyclinD1.

Turning to `CSc1ccc(-c2cc3ncnc(SCC(=O)O)c3s2)cc1`, the “%Inh” value is 44% in the assay on CAMKK1; 45% in the assay with CAMKK2; 0% in the assay with CASK; 7% in the assay with CDC2L1; 0% in the assay with CDC2L2; 0% in the assay with CDC2L5. The “%Inh” value was determined as 0% in the assay on CDK11, 0% with CDK2, 40% in the assay on CDK3 and 0% with CDK4-cyclinD1.

On to `Nc1nccc(-c2c(-c3ccc(F)cc3)ncn2C2CCN(CC(F)(F)F)CC2)n1` [SB-236560], for which the “%Inh” value in the assay with CAMKK1 turned out to be 13%; in the assay with CAMKK2 it was 88%; in the assay on CASK it was 0%; with CDC2L1 it was 0%; in the assay with CDC2L2, 0%; with CDC2L5, 43%. Besides, the “%Inh” value is on record as 17% in the assay with CDK11, 0% in the assay with CDK2, 11% in the assay on CDK3 and 49% in the assay with CDK4-cyclinD1.

Consider `CC(C)(CN)c1nc(-c2ccc(Cl)c(O)c2)c(-c2ccncc2)[nH]1.O=C(O)C(F)(F)F` [SB-477794], for which the “%Inh” value in the assay with CAMKK1 is 0%; in the assay with CAMKK2 (1 µM), 0% and 4%; with CASK (1 µM), 18% and 0%; in the assay on CDC2L1 it was 0%; with CDC2L2 (1 µM), 31% and 2%; in the assay with CDC2L5 (1 µM), 0% and 30%. Also, the “%Inh” value is 0% with CDK11; 0% in the assay with CDK2; 7% in the assay with CDK3; 25% and 64% in the assay with CDK4-cyclinD1 (1 µM).

Regarding `COc1cc(Nc2nccc(N3CCC(NC(=O)c4cccc(NC(C)=O)c4)C3)n2)cc(OC)c1OC` (centres unmarked) [GSK1379754], the “%Inh” value is 0% in the assay with CAMKK1; 11% with CAMKK2; 1% in the assay with CASK; 0% in the assay with CDC2L1; 2% in the assay with CDC2L2; 0% in the assay with CDC2L5. Further, the “%Inh” value in the assay on CDK11 was 20%; in the assay with CDK2 it was 2%; with CDK3, 0%; with CDK4-cyclinD1, 0%.

`O=C(c1ccc(-c2cc(-c3c[nH]nc3-c3ccccn3)ccn2)cc1)N1CCOCC1` [GW812171]: the “%Inh” value was 0% in the assay on CAMKK1; 0% in the assay on CAMKK2; 4% in the assay on CASK; 0% in the assay on CDC2L1; 2% in the assay with CDC2L2; 11% in the assay on CDC2L5. In addition, the “%Inh” value in the assay with CDK11, in the assay on CDK2, with CDK3 and in the assay on CDK4-cyclinD1 was 0% throughout.

`COc1ccc(CNC(=O)NC2CCN(c3ccnc(Nc4ccc(OC)cc4)n3)C2)cc1` (centres unmarked) [GSK1379727]: the “%Inh” value worked out at 0% in the assay on CAMKK1; 4% in the assay with CAMKK2; 16% in the assay with CASK; 0% in the assay with CDC2L1; 8% in the assay on CDC2L2; 0% in the assay on CDC2L5. The “%Inh” value stood at 1% in the assay on CDK11, 0% with CDK2, 13% with CDK3 and 18% in the assay with CDK4-cyclinD1.

For the molecule `CN(C1=C(c2ccccc2)C(=O)NC1=O)c1ccccc1` [SB-334860], the “%Inh” value came to 0% in the assay with CAMKK1; 16% with CAMKK2; 17% in the assay with CASK; 0% in the assay with CDC2L1; 14% in the assay with CDC2L2; 0% in the assay with CDC2L5. In addition, the “%Inh” value in the assay with CDK11 amounted to 8%; with CDK2, 5%; with CDK3, 8%; with CDK4-cyclinD1, 0%.

Turning to `N#Cc1ccc(-c2cc(-c3c[nH]nc3-c3ccccn3)ccn2)cc1` [GW693028], the “%Inh” value in the assay on CAMKK1 was determined as 0%; with CAMKK2, 2%; in the assay on CASK, 9%; with CDC2L1 it was 0%; in the assay with CDC2L2 it was 0%; with CDC2L5, 0%. The “%Inh” value is 12% in the assay with CDK11, 0% in the assay with CDK2, 6% in the assay with CDK3 and 0% with CDK4-cyclinD1.

For the molecule `Cc1nnc(-c2ccc(C)c(-c3ccc(C(=O)Nc4ccc(NS(C)(=O)=O)cc4)cc3)c2)o1` [GW702865], the “%Inh” value is 0% in the assay with CAMKK1; 0% with CAMKK2; 23% with CASK; 0% in the assay on CDC2L1; 8% in the assay with CDC2L2; 0% in the assay on CDC2L5. Also, the “%Inh” value with CDK11 turned out to be 0%; with CDK2 it was 0%; in the assay with CDK3, 1%; in the assay on CDK4-cyclinD1, 36%.

`Cc1ccc(C(=O)NCC(N)=O)cc1-n1c(C)cc(OCc2ccc(F)cc2F)c(Br)c1=O`: the “%Inh” value in the assay on CAMKK1 was 3%; in the assay on CAMKK2 it was 0%; in the assay with CASK, 0%; in the assay on CDC2L1 it was 7%; with CDC2L2, 20%; in the assay with CDC2L5 it was 0%. Moreover, the “%Inh” value in the assay with CDK11, in the assay on CDK2, in the assay with CDK3 and in the assay with CDK4-cyclinD1 was 0% throughout.

Regarding `Cl.Cl.Cl.Fc1ccc(-c2ncn(C3CCNCC3)c2-c2ccnc(Nc3ccccc3)n2)cc1` [SB-238039], the “%Inh” value in the assay on CAMKK1 was 0%; in the assay on CAMKK2 it was 0%; in the assay on CASK (1 µM), 16% and 0%; with CDC2L1 (1 µM), 99.4% and 98.5%; in the assay with CDC2L2 (1 µM) it was 99.8% and 98.2%; in the assay on CDC2L5 (1 µM), 32% and 16%. In addition, the “%Inh” value in the assay on CDK11 (1 µM) is 0% and 2%; in the assay on CDK2 it was 0%; in the assay on CDK3, 0%; in the assay on CDK4-cyclinD1 (1 µM), 0% and 15%.
